TDP1 cell noCPT: qHTS for Inhibitors of human tyrosyl-DNA phosphodiesterase 1 (TDP1): qHTS in cells in absence of CPT | AID 686978, 2013 | Potency, µM (highest dose often 46.2 µM), inactives show at the highest dose activity change, negative = growth inhibition, hits mostly inhibitors | DT40 Tdp1-/- hTDP1 cells, no CPT, ATP luminescence, 48 h | 420,000 compounds, 15% hits; further: potency means the concentration at half of the fitted maximal effect; nearly all actives have a fitted effect of over 55% in size
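Stably hTDP1-transfected Tdp1-null chicken DT40 cells were treated with library compounds minus camptothecin and grown for at least 48 hr at 37 °C, after which cellular ATP was quantified by luminescence.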
DT40 TDP1 CPT: DT40-hTDP1 cell growth loss with CPT; chicken DT40 Tdp1-/-;hTDP1 cells + 20 nM CPT, ATP luminescence, 48 h; 420,000 compounds, 12% hits; Potency, µM (highest dose often 46.2 µM), without a hit: top-dose activity change, negative = growth inhibition, hits mostly inhibitors; AID 686979; further: potency means the concentration at half of the fitted maximal effect; nearly all actives have a fitted effect of over 55% in size
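Cell growth measured by CellTiter-Glo luminescence after a minimum 48 h, 37 C compound exposure with 20 nM CPT in Tdp1-knockout DT40 cells stably expressing hTDP1, seeded 400/well; qHTS titration format.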
IL1B secr inh: inflammasome signaling inhibition, IL-1 beta readout | 360,000 compounds, 4.7% hits | activity change, % at 57.5 µM | THP-1 LPS/ATP IL-1B secretion, AlphaLISA, 16 h; hits give low values; in the data active means activity change below about -50%; inconclusive means mostly about -30% to -49%
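Secreted IL-1B measured by AlphaLISA bead assay after 16 h compound exposure of THP-1 cells; compounds (final up to 57.5 uM) added 1 h before LPS (250 ng/mL) and ATP (1.25 mM) stimulation; lower signal means less secretion.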
HT1080 IDH1KD tx: HT-1080 IDH1 knockdown cell toxicity (counter line); 360,000 compounds, 2% hits; Potency, µM (highest dose often 46.1 µM), inactives show top-dose activity, negative = toxicity, hits mostly cytotoxic; HT-1080 IDH1 knockdown viability, ATP luminescence, 48 h;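 further: potency means the concentration at half of the fitted maximal effect; 0% = DMSO wells and -100% = cell-free medium wells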
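In this qHTS, HT-1080 cells depleted of IDH1 are exposed for 48 h at 37 °C to compound titrations. Toxicity is scored from CellTiter-Glo luminescence, with DMSO as full viability and medium alone as none.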
HT1080-NT tox: kills 2HG-producing HT-1080-NT fibrosarcoma cells. HT-1080-NT fibrosarcoma viability, CellTiter-Glo ATP luminescence, 48 h. Potency, µM (top dose mostly 46.1 µM), without a hit: at the highest dose activity, negative = less viability, usual class: cytotoxic. 360,000 compounds, 1.6% hits;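 further: NT is the 2HG producing partner of a matched IDH1 knockdown line; potency means the concentration at half of the fitted maximal effect; 0% = DMSO-treated cells and -100% = media-only wells without cells; nearly all actives have a fitted effect of over 55% in size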
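HT-1080-NT; 750 cells/well; 5% FBS RPMI; 48 h compound, 37 degrees C; CellTiter-Glo luminescence; curve fitting and curve-class assignment.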
The depositor's hits bear a star; i = inactive; ? = inconclusive; nt = no result shown; [ ] = remark or other dose. Sampled rows, rich in hits. Any-hit rate of the full collection: about 19%. Unless noted, the call rests on the fitted dose curve; in most records, active means well fitted curve in the direction sought with a large enough effect; inconclusive means small, poorly fitted or top-dose-only effect, or another doubt; inactive means no such curve, though single readings can be large; an effect the other way counts as inactive or inconclusive. Unless noted, on the % scale 0 is the no-effect control and ±100 the full control effect.

SMILES	TDP1 cell noCPT	DT40 TDP1 CPT	IL1B secr inh	HT1080 IDH1KD tx	HT1080-NT tox
C/C(=C\C(=O)c1ccccc1)Nc1ccc(N2CCOCC2)cc1	?	-21%	-21	0%	5%
CC1C(O)=C(c2nc3ccccc3[nH]2)C(=N)N1c1ccccc1 (configuration not stated)	21µM*	?	11	?	?
CC(C)Cc1ccc(C(C)C(N)=NCCc2ccccc2)cc1 (configuration not stated)	21µM*	?	-91*	18µM*	16µM*
CCCCN(C(=O)c1cc(S(=O)(=O)N2CCCCCC2)ccc1OC)c1ccccc1	?	?	-81*	?	-6%
CC(C)C[C@H]1CNC(=S)N1C[C@H]1CCCN1C[C@H](CC(C)C)N1C[C@H](Cc2ccccc2)N(CCc2ccccc2)C1=S	21µM*	?	?	-2%	?
Cc1ccc(-c2cc(C(=O)N3CCN(c4ccccc4)CC3)c3ccccc3n2)cc1C	16µM*	?	nt	nt	nt
COc1ccccc1NC(=O)C1=C(C)Nc2nc(-c3ccco3)nn2C1c1cccc(C)c1 (configuration not stated)	?	18µM*	nt	nt	nt
CSc1ccc(CN2CCC(n3nccc3NC(=O)c3ccccc3C)CC2)cc1	?	?	?	-16%	-30%
Cc1ccc(NC2=CC(=O)C(=O)c3ccccc32)c(C)c1	18µM*	4.6µM*	-8	1%	6%
CCOC(=O)[C@]12CCCC=C1N(Cc1ccc(Cl)cc1Cl)C(=O)[C@H](CC(=O)N1CCC(c3ccccc3)CC1)C2	18µM*	16µM*	0	?	-16%
O=C(NCCCN1CCCC1=O)C(=O)NCC1OCCCN1S(=O)(=O)c1ccccc1 (configuration not stated)	-9%	-3%	9	-1%	-1%
Cc1ccc(N(CC(=O)NC2CCCCC2)S(=O)(=O)c2cccs2)cc1	-21%	-13%	2	6%	2%
COc1ccc(Cc2c(-c3cccc(Br)c3)nc3cc(C)c(Br)c(C)n23)c(C)c1	-29%	-25%	31	-7%	-10%
COc1cccc(N2CCc3c(C)nc4ccc(Cl)cc4c32)c1	7.3µM*	10µM*	-96*	21µM*	?
Cc1cccc(NC(=O)c2sc3nc(N4CCOCC4)c4c(c3c2N)CC(C)(C)OC4)c1	7.3µM*	?	nt	nt	nt
C#CCOCCOCCOCCNc1nc(N2CCN(C(=O)CCCCCCCCCCNC(=O)[C@@H](CCC(=O)O)n3cc(CCCCCN)nn3)CC2)nc(N2CCN(C(=O)CCCCCCCCCCNC(=O)[C@@H](CCC(=O)O)n3cc(CCCCCN)nn3)CC2)n1	-7%	21%	-13	-3%	3%
C=CCNc1nc(NC2CCN(C)CC2)c2cc(OC)c(OC)cc2n1	?	13µM*	nt	nt	nt
O=C(CN1Cc2ccccc2OC(c2ccsc2)C1)NCC1OCCc2ccccc21 (configuration not stated)	-31%	26%[9.04 µM]	nt	nt	nt
Cc1cccc(-c2noc(CN(C(=O)CCc3ccccc3)C(C)C)n2)c1	?	29µM*	-15	-14%	-22%
O=C(c1ccco1)N1CCC2(CCCN(Cc3ccncc3)C2)CC1	-23%	4%	nt	nt	nt
Cc1ccc(C2c3c(-c4ccccc4O)n[nH]c3C(=O)N2Cc2ccncc2)cc1 (configuration not stated)	23µM*	?	?	?	?
Cn1c(N)c(C(=O)COC(=O)c2cccc(S(=O)(=O)NCc3ccccc3)c2)c(=O)n(C)c1=O	?	?	30	1%	-11%
O=C(NCCN1C(=O)S/C(=C\c2cccc(Cl)c2Cl)C1=O)C1=COCCO1	2.6µM*	1.5µM*	i	?	?
COCCNC(=O)Cc1ccc(NC(=O)N2CCCCc3ccccc32)cc1	-10%	0%	nt	nt	nt
CN1CCN(c2ncc3nc(-c4cccc(C#N)c4)c(=O)n(CCC#N)c3n2)CC1	21µM*	?	nt	nt	nt
SMILES	TDP1 cell noCPT	DT40 TDP1 CPT	IL1B secr inh	HT1080 IDH1KD tx	HT1080-NT tox
CCN1CCN(CC(=O)Nc2cccc(C)c2C)C(=O)C1=O	-25%	2.3µM*	-1	1%	0%
O=C(CSc1cccc2cccnc12)N/N=C/c1cccc(O)c1	16µM*	?	-23	1%	19%
Cc1ccc(NC(=O)CCCn2c(=O)c3cccn3c3ccccc32)c(C)c1	15µM*	15µM*	nt	nt	nt
COc1ccc(C2C3=C(CC(C)(C)CC3=O)Nc3c2c(=O)[nH]c2nc(C)nn32)cc1 (configuration not stated)	-15%	-9%	-20	-12%	6%
COc1ccc(-c2nc3ncccn3c2Nc2ccccc2)cc1	?	-2%	-21	0%	0%
Cc1ccc2ccccc2c1C(O)c1ncc(-c2ccc(F)cc2)[nH]1 (configuration not stated)	?	?	19	-26%	-1%
Cc1sc2ncnc(N[C@@H](Cc3c[nH]c4ccccc34)C(=O)O)c2c1C	-29%	-17%	29	9%	9%
CN1C(C(=O)N2CCc3ccccc3C2)=CC(c2ccc(F)cc2)=NS1(=O)=O	26µM*	?	17	-1%	-17%
C#Cc1ccc([C@@H]2C=C(C(=O)OCC=C)O[C@H](OCc3ccc(CO)cc3)C2)cc1	-6%	-20%	14	-2%	-1%
CC(C)(C)NC(=O)NC(=O)COC(=O)c1cccc(S(=O)(=O)N2CCCCC2)c1	-15%	-6%	32	-1%	6%
Cc1c(C(=O)Nc2ccc3nc(N4CCOCC4)sc3c2)oc2ccccc12	?	26µM*	0	-11%	-10%
CCN(CC)c1ccc(N=Cc2cc(Br)ccc2O)cc1	?	16µM*	-2	?	?
C=CC[C@@H](CC(=O)OC(C)(C)C)C(=O)OC[C@@H]1CCCN1C(=O)[C@@H](CC=C)CC(=O)N(CCO)Cc1ccccc1	?	?	-55*	?	-4%
CCOC(=O)c1c(-c2cccs2)csc1NC(=O)CN1CC(C)OC(C)C1 (configuration not stated)	23µM*	26µM*	0	?	?
CC(=O)CSc1ncnc2c1oc1ccccc12	-16%	-5%	19	-6%	-6%
CC(C)(C)NCC(O)Cn1cc(C=O)c2ccccc21 (configuration not stated)	-1%	-7%	0	-1%	-6%
Cc1ccc(NC(=O)CN2CCC(Cc3ccccc3)CC2)cc1S(=O)(=O)N(C)C	?	?	-54*	?	?
Cc1cccc(Nc2nnc(-c3ccc(C)c(S(=O)(=O)NCC4CCCO4)c3)c3ccccc23)c1 (configuration not stated)	6.5µM*	23µM*	nt	nt	nt
CCOC(=O)N1CCN(Cc2nc3cc(NC(=O)c4ccc(OC)cc4)ccc3n2C(C)C)CC1	?	4.1µM*	nt	nt	nt
